# This is a sample that favours compounds with a hit; in the whole collection about 3.5% have one here.
# FadD28 binding – M. tuberculosis FadD28 bisubstrate binding inhibition; FadD28 bisubstrate probe binding, fluorescence polarization; inhibition, % at 12.5 µM; hit rate 0.22% among 360,000; AID 588549; in the data active = inhibition above about 8.5%, passing the limit was not always enough
# GDH-TPI counter-1 – inhibits GDH-TPI coupling enzymes, artifact for Mtb FBA screen | GDH-TPI coupled enzyme counterscreen, NADH absorbance | inhibition, % at 4.8 µM | hit rate 1.2% among 360,000; in the data active = inhibition above about 30%;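 note: 0% = DMSO wells and 100% = wells lacking the enzyme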
# Mtb UGM inh – Mtb UDP-galactopyranose mutase inhibition; P9WIQ1; purified UGM, fluorescence polarization probe displacement; inhibition, % at 10 µM; hit rate 0.06% among 320,000; in the data active = inhibition above about 10%, passing the limit was not always enough
# Rv3671c protease – Rv3671c (M. tuberculosis) protease inhibition | inhibition, % at 5.96 µM | hit rate 0.048% among 320,000 | AID 2606; in the data active = inhibition above about 38%;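 note: extracellular domain of Rv3671c used as enzyme; 0% = enzyme with DMSO and 100% = no enzyme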
# Target sequence (P9WHR9 whole entry, looked up, the tested form may be a part): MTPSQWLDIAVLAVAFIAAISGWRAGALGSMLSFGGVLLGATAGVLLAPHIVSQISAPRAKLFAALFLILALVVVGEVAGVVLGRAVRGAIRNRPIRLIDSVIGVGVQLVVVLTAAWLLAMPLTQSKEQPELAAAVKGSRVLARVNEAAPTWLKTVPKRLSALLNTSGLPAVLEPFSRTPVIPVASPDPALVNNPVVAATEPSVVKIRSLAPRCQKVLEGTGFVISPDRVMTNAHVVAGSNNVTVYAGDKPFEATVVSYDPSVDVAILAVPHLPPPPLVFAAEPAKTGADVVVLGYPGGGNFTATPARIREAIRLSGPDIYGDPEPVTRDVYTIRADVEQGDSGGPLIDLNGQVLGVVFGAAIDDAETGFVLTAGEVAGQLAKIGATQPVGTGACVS
# Mtb FBA inh – inhibitors of M. tuberculosis fructose-bisphosphate aldolase. purified M. tuberculosis FBA, fluorescence read-out. inhibition, % at 1 µM. hit rate 2.3% among 360,000;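 note: 0% = vehicle and 100% = reference inhibitor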
# Mtb hypoxia inh – inhibitors of hypoxia-regulated fluorescent reporter in Mycobacterium tuberculosis. fluorescence inhibition, % (concentration not given with the values). hit rate 0.1% among 300,000. M. tuberculosis hypoxia-regulated fluorescent reporter, fluorescence. AID 1159583; in the data active = fluorescence inhibition mostly above about 23%, no sharp cut-off; inactive = mostly below about 17%
# Mtb FBA confirm – confirmation of M. tuberculosis fructose-bisphosphate aldolase inhibitors. shares compounds with Mtb FBA inh. purified M. tuberculosis FBA, fluorescence read-out. inhibition, % at 1 µM. hit rate 78% among 5,600;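 note: 0% = vehicle wells and 100% = reference inhibitor wells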
# GDH-TPI counter-2 – inhibits GDH-TPI coupling enzymes, flagging Mtb FBA hits | shares compounds with Mtb FBA inh | GDH-TPI coupled enzyme counterscreen, fluorescence | inhibition, % at 1 µM | hit rate 81% among 5,600; in the data active = inhibition above about 10%
# * hit, by the source's call; · = no result given; + = active, no number. Cut-off read from the data, not from the text of the source, unless noted: active = inhibition above about 27%; inactive = the rest.
SMILES,FadD28 binding,GDH-TPI counter-1,Mtb UGM inh,Rv3671c protease,Mtb FBA inh,Mtb hypoxia inh,Mtb FBA confirm,GDH-TPI counter-2
O=[N+]([O-])c1cc(C=NN2CCOCC2)cs1,·,·,·,·,·,14,·,·
CC(C)(C)c1ccc(C(=O)NC(=S)Nc2nc3c(s2)CCCC3)cc1,-2,8,0,-3,6,10,·,·
C[C@H]1COc2c(N3CCN(C)CC3)c(F)cc3c(=O)c(C(=O)O)cn1c23,1,21,-1,9,55*,·,+,162*
Cc1cc(C)n(-c2nnc(C)n2N=Cc2ccc(O)cc2)n1,·,·,·,·,·,6,·,·
O=c1oc2cc(OCc3nn[nH]n3)ccc2c2c1CCCC2,-4,-4,2,-6,89*,3,-1,-2
Cn1nc(-c2ccccc2)c2cc(C(=O)O)sc21,-3,8,3,-3,49*,7,1,0
C/C(=N\NC(=O)c1cc(-c2ccccc2C)nc2ccccc12)c1cccnc1,-1,-1,1,·,-2,·,·,·
CCCCNC(=O)ON=C(N)CS(=O)(=O)C(C)(C)C,·,·,·,·,·,-6,·,·
Cn1cc([N+](=O)[O-])c(C(=O)NN=Cc2ccncc2)n1,·,·,·,·,·,1,·,·
CC(C)CNC(=O)COc1ccc2c3c(c(=O)oc2c1)CCC3,0,9,-2,2,19,2,·,·
O=C(c1ccc2nc3ccc(Cl)cc3c(=O)n2c1)N1CCC2(CC1)OCCO2,-2,20,-1,4,40*,3,+,+
CC(=O)Oc1ccc(C2C3=C(CC(C)(C)CC3=O)Nc3cc4c(cc32)OCCO4)cc1 (centres undefined),-3,43*,1,4,47*,4,72*,63*
Cc1cc(=O)oc2cc(OCC(=O)N3CCCC3)c(Cl)cc12,-3,0,-1,1,31*,0,13,24*
COc1ccc(-c2n[nH]c(=S)n2N=C/C=C/c2ccccc2OC)cc1,·,·,·,·,·,13,·,·
N#Cc1nc(-c2ccc(F)cc2)oc1NCc1ccco1,0,6,-1,3,71*,5,107*,73*
CSc1nnc(-c2ccccc2N=Cc2c(C)[nH]n(-c3ccc4ccccc4c3)c2=O)c(=O)[nH]1,-4,24,-2,2,-2,·,·,·
CCN(C(=O)COC(=O)c1nccnc1N)c1cccc2ccccc12,-2,7,-2,-3,63*,3,109*,80*
Cc1onc(-c2ccccc2Cl)c1C(=O)Nc1cccc2cccnc12,-7,6,2,-14,-1,11,·,·
CCOCCCn1c(SCC(=O)Nc2oc(C)c3c(C)n[nH]c(=O)c23)nc2ccccc2c1=O,0,15,·,·,4,-1,·,·
O=[N+]([O-])c1ccc(NN=C2CC3CC=CC23)cc1 (centres undefined),·,·,·,·,·,10,·,·
O=C(Nc1ccc(N2CCOCC2)cc1)C1CCN(S(=O)(=O)c2cccc(C(F)(F)F)c2)CC1,-1,15,·,·,1,·,·,·
CN1CCc2c(sc3c2c(=O)n(-c2cccc(Cl)c2)c2nncn32)C1,-5,0,-1,-1,6,6,·,·
CC(C)c1ccc(-c2nc3c([nH]2)c(=O)n(C)c(=O)n3C)cc1,-5,0,1,3,3,·,·,·
C[n+]1ccc(C(=O)NN=Cc2ccco2)cc1,·,·,·,·,·,8,·,·
COCCCNC(=O)C[C@H]1C[C@H](C(=O)N2CCCCC2)[C@@]2(C)c3[nH]c4cc(-c5ccco5)ccc4c3CCN2C1=O,-2,-1,·,·,27*,-5,68*,52*
COc1cc2oc(=O)ccc2cc1[C@H](O)[C@@H](O)C(C)(C)O,-1,26,-3,13,49*,5,47*,32*
Cc1ccsc1/C=N/NC(=O)c1sccc1C,-6,15,-1,-1,-4,·,·,·
COC(=O)Cc1c(C)c2ccc(OCC(=O)N3CCC(C)CC3)c(C)c2oc1=O,0,19,-4,1,84*,2,54*,50*
COc1ccc(OCC(O)CN(C)C(=O)C=Cc2cccc([N+](=O)[O-])c2)cc1 (centres undefined),·,·,·,·,·,-2,·,·

# Screens as filed in PubChem.
